The results in this text go back to the supplement of paper PMC8253809.

What all share (experiment): growth inhibition (% activity, log2 RLU normalised to DMSO / staurosporine); higher = more growth inhibition
Holding throughout (settings): 33 µM

The test system of one assay is DIPGX29 (H3.3 K27M diffuse intrinsic pontine glioma line). The method in brief: (§1)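 Approved drugs, at a single final concentration of about 33 μM, were applied in triplicate to pHGG cell lines and H9-derived neural stem cells for 7 days at 37 °C, 5% CO2. The growth-inhibition value is the replicate median of log2-transformed CellTiter-Glo luminescence normalised per plate to % activity between solvent and positive control wells.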

For the next assay, the system named is DIPGX37 (H3.3 K27M diffuse intrinsic pontine glioma line). The method in brief: as §1
A further assay deals with DIPGX7 (H3.3 K27M diffuse intrinsic pontine glioma line). The method in brief:
as §1

The subject of the next assay is DIPGX9 (diffuse intrinsic pontine glioma line). The gist of the method:
as §1

The next assay concerns HGGX39 (paediatric high-grade glioma line). The gist of the method: as §1
The test system of the next assay is HGGX6 (H3.3 G34R paediatric high-grade glioma line). The gist of the method:
as §1

The subject of another assay is HNSC. The gist of the method: as §1
Another assay deals with SUDIPGIV (diffuse intrinsic pontine glioma line)
The method in brief: as §1

For another assay, the system named is SUDIPGVI (diffuse intrinsic pontine glioma line)
The method in brief:
as §1

The subject of the next assay is SUDIPGXIII (diffuse intrinsic pontine glioma line)
The method in brief:
as §1

In the case of `CCN1CCCC1CNC(=O)c1cc(S(N)(=O)=O)ccc1OC` (stereo not given), the growth inhibition amounted to 1.2% in the assay on DIPGX29; 3.95% in the assay with DIPGX37; 2.35% in the assay on DIPGX7; 1.38% with DIPGX9; 2.29% with HGGX39; 0.912% with HGGX6. Further, the growth inhibition in the assay with HNSC was determined as 1.32%; in the assay on SUDIPGIV, 0.319%; in the assay with SUDIPGVI, 3.68%; with SUDIPGXIII it was 0.786%.
Regarding `Cc1ccc(-c2cc(C(F)(F)F)nn2-c2ccc(S(N)(=O)=O)cc2)cc1`, the growth inhibition was 0.436% in the assay on DIPGX29; -3.87% with DIPGX37; -0.904% in the assay on DIPGX7; 0.265% with DIPGX9; -0.617% with HGGX39; -1.39% with HGGX6. Also, the growth inhibition is 0.519% in the assay with HNSC, -5.64% in the assay with SUDIPGIV, 1.64% with SUDIPGVI and 0.102% in the assay with SUDIPGXIII.
As to `CN(Cc1ccc(C(C)(C)C)cc1)Cc1cccc2ccccc12`, the growth inhibition in the assay with DIPGX29 amounted to 1.43%; with DIPGX37 it was 0.769%; in the assay on DIPGX7, 0.907%; in the assay with DIPGX9, 2.12%; with HGGX39, 3.22%; with HGGX6, 1.49%. The growth inhibition came to 0.815% in the assay on HNSC, 3.24% in the assay with SUDIPGIV, 3.2% in the assay with SUDIPGVI and 1.08% in the assay on SUDIPGXIII.
